Compound activity from PubChem.
The list is not random: actives were taken first. Their share in the collection is about 3.9%.
sPLA2-III inh = Inhibits HGIII-sPLA2 liposome hydrolysis, primary screen; AID 743126; Q9NZ20; 370,000 tested, 0.56% active; QFRET BODIPY PC-A2 liposome hydrolysis, fluorescence; inhibition, % at 12.2 µM;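 active = inhibition above mean plus 3 SD of compounds lying within the high and low control bounds, cut at about 19% in these data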;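 also: 0% = median of test compound wells and 100% = no enzyme DMSO wells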
Target sequence (Q9NZ20 whole entry, looked up): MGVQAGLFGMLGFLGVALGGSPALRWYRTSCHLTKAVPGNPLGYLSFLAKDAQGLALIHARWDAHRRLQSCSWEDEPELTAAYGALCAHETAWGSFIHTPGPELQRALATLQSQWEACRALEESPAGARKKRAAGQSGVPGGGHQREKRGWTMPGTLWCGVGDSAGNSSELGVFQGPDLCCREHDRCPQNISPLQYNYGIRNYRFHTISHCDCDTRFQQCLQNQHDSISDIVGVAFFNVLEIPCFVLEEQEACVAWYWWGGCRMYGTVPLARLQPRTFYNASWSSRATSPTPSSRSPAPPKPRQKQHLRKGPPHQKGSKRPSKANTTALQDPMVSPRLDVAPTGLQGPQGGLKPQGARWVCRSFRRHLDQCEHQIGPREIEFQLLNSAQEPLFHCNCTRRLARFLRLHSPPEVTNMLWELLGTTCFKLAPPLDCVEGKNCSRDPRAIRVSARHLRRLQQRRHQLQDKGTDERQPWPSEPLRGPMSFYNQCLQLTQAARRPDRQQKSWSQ
PLCg1 inh = PLC-gamma1 (human) inhibition, primary screen. P19174. purified PLC-gamma1, fluorogenic substrate, fluorescence. inhibition, % at 12.2 µM. 370,000 tested, 0.84% active. AID 720700; in the data active = inhibition above about 9.5%
CR mimetic SO = caloric restriction mimetics inhibiting age-related superoxide in yeast. S. cerevisiae aged cells, superoxide DHE fluorescence; hits give low values. superoxide response (% of plate mean), % at 10 µM. 330,000 tested, 0.18% active. AID 2690;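 active = superoxide response under a set limit, about three screen SD below normal, cut at about 65% in these data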;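 also: yeast aged for seven days with compound at 30 °C before DHE staining; 100% = average MFI of all compound-treated wells on the plate with controls excluded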
PLCb3 inh = inhibitors of human phospholipase C beta3 | Q01970 | Purified PLC-beta3, fluorogenic substrate, fluorescence | inhibition, % at 12.2 µM | 370,000 tested, 0.18% active | AID 720704; in the data active = inhibition above about 11%;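 also: 0% = median of compound wells on plate and 100% = full blocker control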
AHR activator = human AHR activation. P35869. AHR-responsive luciferase reporter cells, luminescence. activation, % at 5 µM. 320,000 tested, 2.5% active. AID 2796; in the data active = activation above about 47%;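 also: 0% = vehicle wells and 100% = reference agonist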
HIF activator = HIF pathway transcriptional activation | 300,000 tested, 0.32% active | activation, % at 7.5 µM (by protocol) | U2OS HRE-luciferase reporter, luminescence; normalized: DMSO 0%, desferrioxamine 100%;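 active = mean activation of at least 10% of the iron chelator positive control signal, with at least half of replicates also reaching 10%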
hGIII sPLA2 conf = human GIII-sPLA2 inhibition, confirmation | shares compounds with sPLA2-III inh | recombinant hGIII-sPLA2, BODIPY PC-A2 QFRET fluorescence | inhibition, % at 12.2 µM | 2,000 tested, 34% active | AID 743280;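 active = mean inhibition across triplicates above the hit cutoff set in the earlier primary screen, cut at about 19% in these data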;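 also: 0% = enzyme with DMSO and 100% = DMSO wells lacking enzyme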
535nm interf = optically interferes with 535nm fluorescence in sPLA2 counter-screen; shares compounds with sPLA2-III inh; BODIPY FL product fluorescence interference, QFRET; inhibition, % at 12.2 µM; 2,000 tested, 8.5% active; AID 743282;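 active = average inhibition above the solvent-only control mean plus 3 SD, cut at about 6% in these data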;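 also: 0% = DMSO with substrate plus product and 100% = DMSO with substrate alone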
BODIPY interf DR = interferes with 535nm fluorescence in dose response counter-screen; shares compounds with sPLA2-III inh; BODIPY FL product fluorescence interference, cell-free; IC50, µM; 240 tested, under 10 active; AID 743455;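 active = IC50 at or below 10 µM; inactive = IC50 above 10 µM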
Active calls of the source: *; / = not tested or not shown.

SMILES	sPLA2-III inh	PLCg1 inh	CR mimetic SO	PLCb3 inh	AHR activator	HIF activator	hGIII sPLA2 conf	535nm interf	others
CC(=O)OCC(=O)N1CCN(C(=O)C(=O)c2cccc(C(F)(F)F)c2)CC1	22.2*	0.4	/	-2.0	/	/	4.2	-3.3
Cc1ccccc1Nc1nc(NCc2ccco2)c2ccccc2n1	-7.6	-14.6	99.4	-29.3	17.0	0.6	/	/
COc1ccc2nc(NC(=O)CCN3C(=S)NC(C)(C)CC3C)sc2c1 (stereo not given)	25.6*	2.4	100.5	-7.3	7.4	0.0	23.7*	-10.8
CCOC(=O)[C@@]12CN(C(=O)OC(C)(C)C)CC=C1N(Cc1ccc(OC)cc1)C(=O)[C@H]2CC(=O)NCc1cccc(C(F)(F)F)c1	-11.2	-2.4	/	-6.0	/	/	/	/
CCCCSc1nnc(-c2ccc(C)cc2)c2ccccc12	24.3*	1.4	80.5	0.3	0.4	-1.2	-0.7	-11.3
CC[C@H](NC(=O)[C@@H](Cc1ccccc1)NC(=O)[C@H]1O[C@@H](n2cnc3c(=O)[nH]c(N)nc32)[C@H](O)[C@@H]1O)c1ccccc1	-1.9	1.5	/	1.3	/	/	/	/
O=C(Nc1ccccc1OC(F)F)c1oc2ccccc2c1COc1ccccc1	24.7*	0.7	70.8	-2.7	49.3*	-0.3	3.9	-13.2
CN(c1cccc(NC(=O)c2ccccc2N(C)S(C)(=O)=O)c1)S(C)(=O)=O	3.0	4.8	100.1	1.7	-2.7	-1.2	/	/
CCOC(=O)c1c(CSC(=N)N)n(-c2ccc(C)cc2)c2cc(Br)c(OC(C)=O)cc12	25.5*	0.5	109.1	2.6	1.0	0.6	11.1	-13.1
COc1ccc(N2CCN(C(=O)c3ccc(SC)cc3OC)CC2)cc1	10.3	-0.8	93.6	-4.9	2.2	0.0	/	/
O=C1N2Cc3ccccc3C2CS(=O)(=O)N1C1CCCC1 (stereo not given)	18.3	7.8	/	0.8	/	/	/	/
CSc1n[nH]c(=O)n1-c1cccc(Cl)c1	19.7*	6.3	112.1	-7.9	-0.5	-0.6	-1.5	-5.7
Cc1ccc(SCc2ccc(C(=O)Nc3cccc([N+](=O)[O-])c3)cc2)cc1	3.3	-0.4	77.3	1.3	-1.1	-0.3	/	/
Cc1ccc(N=Nc2ccc3ccccc3c2O)cc1	20.4*	-1.7	99.5	-1.7	52.6*	0.0	30.4*	8.3*
Cc1cccc(N2CN(Cc3cccnc3)CNC2=S)c1	19.4*	-1.1	87.0	0.1	-0.3	-0.1	-4.2	-6.5
COc1ccc(NC(=O)NNC(=O)c2cc3ccccc3cc2O)cc1	21.8*	-103.9	109.9	-161.4	14.3	-0.1	23.0*	2.2
Cc1cc[n+](Cc2ccccc2)c(N)c1	7.1	2.4	100.8	6.0	2.8	0.2	/	/
O=C(CSc1nc2ccc(Cl)cc2o1)NCc1ccc2c(c1)OCO2	-27.0	3.9	103.0	-0.2	7.0	-0.4	/	/
CCCC(=O)OC12CCCN(C1)/C(=C/c1ccc(C#N)cc1)C2 (stereo not given)	5.0	-1.5	/	-1.9	/	/	/	/
C[C@H]1CN=C(N(C)C)N1CC1CCCCC1	4.3	1.7	106.8	2.5	5.0	/	/	/
COc1ccc(OC)c2sc(NNC(=O)C3COc4ccccc4O3)nc12 (stereo not given)	21.4*	-5.3	109.4	-13.9	57.4*	-0.5	15.2	-1.8
O=C(NCCSCc1c(F)cccc1Cl)c1ccc(CN2CCOCC2)cc1	-2.0	-1.1	104.8	-1.3	2.2	-0.3	/	/
CCCCn1c(-c2csc(CC)c2)n[nH]c1=S	19.8*	-2.0	103.4	-4.6	3.8	0.1	24.9*	-1.9
O=C(c1ccc(F)cc1)N1CCN(c2ccccn2)CC1	10.4	-0.1	88.3	-6.8	1.7	0.5	/	/
CCCC(=O)N1CCC1(C)C(=O)Nc1ccc(OC(F)F)cc1 (stereo not given)	-1.1	1.1	/	1.2	/	/	/	/
SMILES	sPLA2-III inh	PLCg1 inh	CR mimetic SO	PLCb3 inh	AHR activator	HIF activator	hGIII sPLA2 conf	535nm interf	others
COc1cccc(/C=C2/SC(=S)N(CC(=O)NNC(=O)c3ccccc3O)C2=O)c1	22.8*	-3.8	105.5	-14.6	8.8	0.1	21.5*	-8.1
C=CCNc1cc(=O)n(Cc2ccccc2)c(=O)[nH]1	19.3*	-6.2	95.4	-11.3	-0.1	-0.3	-1.7	-3.4
COCCCNC(=O)/C(C#N)=c1\s/c(=C\c2ccccc2OC(F)F)c(=O)n1CCCOC	8.6	-1.3	102.6	-0.9	0.5	0.5	/	/
S=c1[nH]ncn1/N=C/c1cccs1	3.2	-0.1	94.0	-2.8	-0.6	-0.3	/	/
O=C(CCC(=O)N1CCSc2ccccc21)NCCc1ccccc1	1.9	1.8	100.8	5.7	-0.6	-0.3	/	/
COc1ccc(-n2c(SCC(=O)NC3CCCCCC3)nnc2-c2ccncc2)cc1	5.2	-2.8	/	-1.4	/	/	/	/
Cc1cc(C(=O)NNC(=S)NC(=O)/C=C/c2ccccc2Cl)n[nH]1	26.2*	-20.7	106.7	-26.4	5.3	-0.2	42.2*	-4.1	BODIPY interf DR=>122
CCn1c2ccccc2c2cc(NC(=O)COC(=O)c3cc(F)ccc3F)ccc21	-0.6	1.2	/	2.1	/	/	/	/
Cc1noc(C(=O)Nc2ccc(Cl)cc2)c1Cl	/	/	126.0	/	0.7	1.3	/	/
O=C(CC(=O)N/N=C/c1ccccc1O)NCc1cccnc1	19.4*	-57.0	87.8	-58.3	5.1	0.2	-4.1	-3.8
COCC(=O)N1CCC(C(=O)NC2CCCc3ccccc32)CC1 (stereo not given)	0.5	1.6	/	3.5	/	/	/	/
C[C@@H]1CN(C(=O)OC(C)(C)C)CCN1c1ccc(N2CC[C@H](O)C2)c(C#N)c1	21.5*	-244.1	/	-315.8	/	/	7.6	-12.6
CCc1c(C)nc2c(-c3ccccc3)c[nH]n2c1=O	24.5*	-182.1	97.8	-205.0	8.8	0.9	32.7*	5.5	BODIPY interf DR=>122
NC(=S)NN=C(c1ccccc1)c1ccccc1	19.2*	2.4	110.7	-3.1	-0.6	-0.3	22.0*	-3.7
O=C(c1ccc(-c2cc(O)c3ncccc3c2)cc1)N1CCNCC1	22.8*	-18.6	105.6	-15.8	2.3	/	-11.4	-22.2
CCN(CC(=O)Nc1cccc(S(=O)(=O)N2CCCC2)c1)CC(=O)Nc1ccccc1OC	-17.0	-1.6	104.8	-5.1	2.2	0.2	/	/
CC(C)N1CCCCC(NC(=O)c2ccccc2)C1=O (stereo not given)	22.1*	8.5	/	1.3	/	/	-0.4	-4.9
